For some of these results: Potency and affinity values are given separately.
Key:
Design in all cases: scale not given: direction of the effect not stated beside the values
[1] = biological target: Protein translocase subunit SecA (Escherichia coli (strain K12)) (UniProt P10408); assay: Assay to Identify E. coli SecA ATPase Inhibitors; format: functional; conditions: 30 µM
[2] = biological target: T1, Ubiquitin-activating enzyme e1, putative (Leishmania donovani (strain BPK282A1)) (UniProt E9BSI1); assay: Leishmania donovani Ubiquitin Activating Enzyme (LdE1); format: functional; conditions: 30 µM
T1 sequence (whole entry): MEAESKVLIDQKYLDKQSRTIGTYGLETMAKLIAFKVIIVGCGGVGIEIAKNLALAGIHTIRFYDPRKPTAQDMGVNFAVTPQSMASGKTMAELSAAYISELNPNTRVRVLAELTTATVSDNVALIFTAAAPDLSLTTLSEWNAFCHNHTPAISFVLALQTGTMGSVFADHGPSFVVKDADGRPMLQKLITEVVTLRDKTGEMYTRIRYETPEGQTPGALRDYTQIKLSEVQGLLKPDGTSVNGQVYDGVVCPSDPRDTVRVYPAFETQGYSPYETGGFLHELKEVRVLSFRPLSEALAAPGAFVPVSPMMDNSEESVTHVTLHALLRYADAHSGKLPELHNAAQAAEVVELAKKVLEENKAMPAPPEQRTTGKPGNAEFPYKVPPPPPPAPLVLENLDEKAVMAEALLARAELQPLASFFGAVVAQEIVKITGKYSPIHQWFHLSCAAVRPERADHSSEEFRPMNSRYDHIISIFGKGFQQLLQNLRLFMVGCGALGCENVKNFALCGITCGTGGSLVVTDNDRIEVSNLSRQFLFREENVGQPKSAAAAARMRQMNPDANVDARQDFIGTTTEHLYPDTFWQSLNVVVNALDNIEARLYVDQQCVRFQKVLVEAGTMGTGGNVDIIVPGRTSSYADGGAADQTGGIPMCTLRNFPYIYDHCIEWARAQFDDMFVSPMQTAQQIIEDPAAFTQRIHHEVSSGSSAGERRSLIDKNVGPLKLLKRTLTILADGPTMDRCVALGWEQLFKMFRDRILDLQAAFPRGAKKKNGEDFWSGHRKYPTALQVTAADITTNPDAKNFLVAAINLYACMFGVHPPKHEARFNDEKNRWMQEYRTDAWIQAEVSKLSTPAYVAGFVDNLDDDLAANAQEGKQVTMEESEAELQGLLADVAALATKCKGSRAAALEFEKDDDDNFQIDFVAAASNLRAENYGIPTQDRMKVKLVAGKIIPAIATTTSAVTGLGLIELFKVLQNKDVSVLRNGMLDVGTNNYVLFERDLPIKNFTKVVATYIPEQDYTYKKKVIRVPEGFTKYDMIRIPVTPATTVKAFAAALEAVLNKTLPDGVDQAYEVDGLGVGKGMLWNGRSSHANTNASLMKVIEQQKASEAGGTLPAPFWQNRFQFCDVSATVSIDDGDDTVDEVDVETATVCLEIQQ

[3] = biological target: AMP-activated protein kinase, AMPK (Homo sapiens) (UniProt P54646+O43741+P54619+Q9UGJ0+Q9Y478+Q13131+Q9UGI9); assay: AMP-dependent Kinase enzyme assay. An in vitro enzyme assay that detects ADP turnover that is directly proportional to AMPK activity. This uses naive AMPK that is activated during the assay with MK-8722; format: functional; conditions: 30 µM
[4] = biological target: Sialic acid-binding Ig-like lectin 9 (Homo sapiens) (UniProt Q9Y336); assay: Hs-Siglec9 ALPHAscreen SOP 20170721; conditions: 10 µM
Trypanosoma cruzi = assay: Trypanosoma cruzi phosphomannomutase and mannose-1-phosphate guanylyltransferase assay; format: functional; conditions: 10 µM
[5] = biological target: T2, Arginase-2, mitochondrial (Homo sapiens) (UniProt P78540); assay: in vitro enzyme assay to detect the production of urea directly proportional to the activity of Arginase II; format: functional; conditions: 33.3 µM; note: in the data most compounds retested in dose-response had high values
T2 sequence (whole entry): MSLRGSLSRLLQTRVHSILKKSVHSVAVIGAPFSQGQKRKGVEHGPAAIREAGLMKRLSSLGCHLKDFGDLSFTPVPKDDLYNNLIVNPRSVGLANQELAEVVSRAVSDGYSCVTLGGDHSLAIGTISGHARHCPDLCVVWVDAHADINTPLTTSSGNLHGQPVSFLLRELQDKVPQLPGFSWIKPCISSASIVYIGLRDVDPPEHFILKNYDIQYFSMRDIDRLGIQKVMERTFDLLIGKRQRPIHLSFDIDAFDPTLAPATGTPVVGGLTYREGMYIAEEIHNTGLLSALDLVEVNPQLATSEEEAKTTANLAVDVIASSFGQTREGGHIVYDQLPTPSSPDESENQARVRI

[6] = biological target: T3, Proteasome subunit beta (Trypanosoma cruzi) (UniProt O96673); assay: Trypanosoma cruzi proteasome chymotrypsin-like activity (TcProtChymo) assay.; note: in the data most compounds retested in dose-response had high values; format: functional; conditions: 9.37 µM
T3 sequence (whole entry): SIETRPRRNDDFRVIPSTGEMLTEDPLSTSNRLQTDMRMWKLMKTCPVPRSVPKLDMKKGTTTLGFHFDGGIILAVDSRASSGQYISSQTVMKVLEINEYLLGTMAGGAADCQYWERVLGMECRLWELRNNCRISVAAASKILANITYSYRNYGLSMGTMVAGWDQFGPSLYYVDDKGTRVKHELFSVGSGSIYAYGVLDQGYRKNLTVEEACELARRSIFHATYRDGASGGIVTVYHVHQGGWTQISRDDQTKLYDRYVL

Homo sapiens = organism: Homo sapiens; assay: To identify inhibition of the IFN signalling (Jak-Stat) pathway via expression of an eGFP reporter gene under the control of an IFN-stimulated response element (ISRE) containing MxA promoter.; format: functional; conditions: 30 µM
[7] = biological target: T4, Tyrosyl-tRNA synthetase, putative (Trypanosoma cruzi (strain CL Brener)) (UniProt Q4DSP6); assay: Trypanosoma cruzi tyrosyl tRNA synthetase (TcYRS) _High Tyrosine SOP; format: functional; conditions: 30 µM; note: in the data most compounds retested in dose-response had high values
T4 sequence (whole entry): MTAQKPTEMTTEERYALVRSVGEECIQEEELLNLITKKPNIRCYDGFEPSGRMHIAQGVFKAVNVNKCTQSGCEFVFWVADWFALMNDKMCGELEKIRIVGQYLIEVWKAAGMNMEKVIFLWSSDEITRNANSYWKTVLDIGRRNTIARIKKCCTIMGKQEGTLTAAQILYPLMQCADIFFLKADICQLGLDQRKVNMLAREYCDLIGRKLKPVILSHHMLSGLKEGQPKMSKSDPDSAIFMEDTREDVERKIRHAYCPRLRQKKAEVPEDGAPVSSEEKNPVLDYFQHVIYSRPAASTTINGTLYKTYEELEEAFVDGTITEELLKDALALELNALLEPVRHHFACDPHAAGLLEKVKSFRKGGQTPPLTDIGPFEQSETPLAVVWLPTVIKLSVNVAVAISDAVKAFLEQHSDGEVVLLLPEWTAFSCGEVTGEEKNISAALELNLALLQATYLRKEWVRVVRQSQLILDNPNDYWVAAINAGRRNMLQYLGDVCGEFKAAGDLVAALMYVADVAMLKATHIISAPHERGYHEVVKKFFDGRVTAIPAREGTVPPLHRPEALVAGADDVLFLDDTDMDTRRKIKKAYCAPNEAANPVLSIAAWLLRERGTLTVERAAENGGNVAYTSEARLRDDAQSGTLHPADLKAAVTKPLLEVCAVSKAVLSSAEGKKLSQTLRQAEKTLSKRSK

[8] = biological target: T4, Tyrosyl-tRNA synthetase, putative (Trypanosoma cruzi (strain CL Brener)); assay: Trypanosoma cruzi tyrosyl tRNA synthetase (TcYRS) SOP; format: functional; conditions: 30 µM
[9] = biological target: Chromo domain-containing protein 1 (Saccharomyces cerevisiae (strain ATCC 204508 / S288c) (Baker's yeast)) (UniProt P32657); assay: ScCHD-1 Enzyme Inhibition Assay; format: functional; conditions: 30 µM; note: in the data most compounds retested in dose-response had high values
Chromo domain-containing protein 1 (Saccharomyces cerevisiae (strain ATCC 204508 / S288c) (Baker's yeast)), sequence (P32657 whole entry, the tested form may be a part): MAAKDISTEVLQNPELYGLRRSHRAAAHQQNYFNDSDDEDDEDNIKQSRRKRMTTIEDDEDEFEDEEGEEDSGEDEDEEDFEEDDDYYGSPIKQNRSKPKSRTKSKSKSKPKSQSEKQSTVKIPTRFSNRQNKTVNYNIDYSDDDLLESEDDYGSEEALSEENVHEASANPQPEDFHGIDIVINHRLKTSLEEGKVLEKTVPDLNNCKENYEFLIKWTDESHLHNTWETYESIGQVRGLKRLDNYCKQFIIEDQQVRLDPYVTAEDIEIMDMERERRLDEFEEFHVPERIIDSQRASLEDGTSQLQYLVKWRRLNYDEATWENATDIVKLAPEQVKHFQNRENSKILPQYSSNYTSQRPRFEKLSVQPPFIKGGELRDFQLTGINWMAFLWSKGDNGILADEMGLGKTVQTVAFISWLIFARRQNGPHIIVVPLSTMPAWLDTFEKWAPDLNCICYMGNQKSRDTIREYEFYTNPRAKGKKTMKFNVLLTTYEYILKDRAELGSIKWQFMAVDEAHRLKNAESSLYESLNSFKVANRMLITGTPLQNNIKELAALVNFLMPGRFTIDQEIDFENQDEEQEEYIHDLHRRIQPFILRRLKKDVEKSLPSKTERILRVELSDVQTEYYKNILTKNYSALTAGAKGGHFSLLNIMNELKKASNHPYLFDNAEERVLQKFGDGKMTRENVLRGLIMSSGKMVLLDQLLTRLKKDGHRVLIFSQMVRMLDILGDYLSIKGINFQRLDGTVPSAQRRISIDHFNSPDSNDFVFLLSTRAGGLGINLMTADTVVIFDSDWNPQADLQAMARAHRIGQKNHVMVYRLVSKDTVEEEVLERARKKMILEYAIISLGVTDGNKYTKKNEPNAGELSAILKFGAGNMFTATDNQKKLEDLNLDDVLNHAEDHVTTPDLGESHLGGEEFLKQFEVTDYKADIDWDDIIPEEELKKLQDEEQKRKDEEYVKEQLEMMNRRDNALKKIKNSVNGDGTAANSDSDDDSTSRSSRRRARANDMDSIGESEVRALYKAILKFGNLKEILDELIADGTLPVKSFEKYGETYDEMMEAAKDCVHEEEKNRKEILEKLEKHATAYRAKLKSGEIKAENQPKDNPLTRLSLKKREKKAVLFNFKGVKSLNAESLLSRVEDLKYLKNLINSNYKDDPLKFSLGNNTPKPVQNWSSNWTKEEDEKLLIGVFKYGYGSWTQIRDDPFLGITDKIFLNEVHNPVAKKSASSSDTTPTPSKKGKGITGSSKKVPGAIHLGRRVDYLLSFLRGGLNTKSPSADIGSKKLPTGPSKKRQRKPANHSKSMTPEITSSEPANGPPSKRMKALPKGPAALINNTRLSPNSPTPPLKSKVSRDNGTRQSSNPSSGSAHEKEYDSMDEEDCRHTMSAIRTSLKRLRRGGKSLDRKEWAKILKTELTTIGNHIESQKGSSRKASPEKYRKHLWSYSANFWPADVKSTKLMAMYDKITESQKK

Protein translocase subunit SecA (Escherichia coli (strain K12)), sequence (P10408 whole entry): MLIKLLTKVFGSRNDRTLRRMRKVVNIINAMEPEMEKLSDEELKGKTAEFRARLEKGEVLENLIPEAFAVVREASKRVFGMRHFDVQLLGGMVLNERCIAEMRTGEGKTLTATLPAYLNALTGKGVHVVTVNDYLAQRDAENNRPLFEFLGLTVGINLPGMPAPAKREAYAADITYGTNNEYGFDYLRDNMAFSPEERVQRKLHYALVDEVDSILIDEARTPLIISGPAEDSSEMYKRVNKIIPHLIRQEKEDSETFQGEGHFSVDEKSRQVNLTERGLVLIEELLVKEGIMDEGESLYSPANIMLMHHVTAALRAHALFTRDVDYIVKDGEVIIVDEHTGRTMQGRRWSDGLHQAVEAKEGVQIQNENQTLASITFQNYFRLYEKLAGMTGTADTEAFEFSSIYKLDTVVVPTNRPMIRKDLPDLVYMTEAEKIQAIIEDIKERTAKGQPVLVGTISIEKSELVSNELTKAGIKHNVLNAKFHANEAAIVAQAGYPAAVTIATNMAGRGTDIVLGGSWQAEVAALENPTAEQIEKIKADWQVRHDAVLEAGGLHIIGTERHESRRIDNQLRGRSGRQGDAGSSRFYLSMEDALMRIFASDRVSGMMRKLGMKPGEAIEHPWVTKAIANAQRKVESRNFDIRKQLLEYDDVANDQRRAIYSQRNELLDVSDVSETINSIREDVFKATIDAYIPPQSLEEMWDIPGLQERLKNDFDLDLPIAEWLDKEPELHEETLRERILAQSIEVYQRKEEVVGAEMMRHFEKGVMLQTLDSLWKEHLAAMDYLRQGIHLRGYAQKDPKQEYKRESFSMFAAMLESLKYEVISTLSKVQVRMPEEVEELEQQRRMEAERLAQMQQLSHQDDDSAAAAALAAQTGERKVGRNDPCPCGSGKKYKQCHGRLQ
Sialic acid-binding Ig-like lectin 9 (Homo sapiens), sequence (Q9Y336 whole entry): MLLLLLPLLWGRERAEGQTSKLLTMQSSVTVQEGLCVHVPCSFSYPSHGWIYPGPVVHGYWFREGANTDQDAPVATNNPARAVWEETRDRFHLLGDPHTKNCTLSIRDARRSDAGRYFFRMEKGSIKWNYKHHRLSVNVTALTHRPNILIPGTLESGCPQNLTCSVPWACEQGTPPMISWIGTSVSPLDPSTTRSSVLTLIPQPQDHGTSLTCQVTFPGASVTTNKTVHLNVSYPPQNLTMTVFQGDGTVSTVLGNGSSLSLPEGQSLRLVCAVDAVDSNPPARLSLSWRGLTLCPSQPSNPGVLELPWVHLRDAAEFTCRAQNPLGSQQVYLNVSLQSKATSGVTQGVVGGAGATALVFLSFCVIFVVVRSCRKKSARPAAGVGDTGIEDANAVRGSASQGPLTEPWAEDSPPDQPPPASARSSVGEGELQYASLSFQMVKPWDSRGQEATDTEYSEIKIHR

Compound	Percent Effect [1] [%]	Percent Effect [2] [%]	Percent Effect [3] [%]	Percent Effect [4] [%]	Percent Effect (Trypanosoma cruzi) [%]	Percent Effect [5] [%]	Percent Effect [6] [%]	Percent Effect (Homo sapiens) [%]	Percent Effect [7] [%]	Percent Effect [8] [%]	Percent Effect [9] [%]
CC(C)c1nccn1C1CCCN(C(=O)c2ccc3[nH]nnc3c2)C1 (configuration not stated)	-8.55	7.79	-5.52	-4.53	9.89	-1.05	19	-2.41	4.76	11.8	-22.9
CN(Cc1ccc2c(c1)OCO2)Cc1nc2c(cnn2C)c(=O)[nH]1	-3.58	5.26	0.733	-4.42	0.467	-4.32	-0.592	4.07	8.37	6.17	-3.9
O=C1NCCCCC1Sc1nnc(C2CC2)n1C1CC1 (configuration not stated)	1.19	11	-3.07	-9.6	3.72	8.64	18.5	23.5	5.38	15	-13.5
O=C(N1CCCC1)N1CCN(CC2CC2)c2ncccc2C1	-3.07	5.33	8.78	-0.324	-6.69	7.69	21.8	10.6	4.25	1.28	-4.2
O=C(c1ccc(F)c(F)c1)N1CCCC(Nc2ccc(F)cc2)C1 (configuration not stated)	-2.99	-2.7	-4.26	1.48	6.56	-2.86	2.59	19.7	6.88	7.32	-2.35
CCOc1ccnc(N2CCN(C(=O)c3cccc(C#N)c3)CC2)n1	-7.73	13.2	-3.41	8.57	-1.77	-2.88	3.47	8.64	2.46	11.1	2.13
Cn1nc(C2CCCN(C(=O)Cc3ccsc3)C2)c2nccnc21 (configuration not stated)	-5.11	9.46	7.86	10.4	-5.14	-1.16	8.89	23.9	-1.07	6.49	-13.9
Cc1occc1C(=O)Nc1ccnc(OC2CCOC2)c1 (configuration not stated)	-0.474	6.94	-7.48	6.54	4.57	7.95	14.7	3.88	-2.1	2.56	-2.37
COC(=O)c1ccc2ccn(CC3CCCO3)c(=O)c2c1 (configuration not stated)	-0.0971	5.48	-14.6	5.25	0.979	12.3	16.3	6.29	4.3	10	78.9
CC(=O)N(C)c1nc(CN2CCOC(Cn3cc(C)cn3)C2)cs1 (configuration not stated)	-1.65	28.6	-5.25	-17.3	3.82	-6.95	17.4	16.8	8.57	30.6	-22.3
N#Cc1ccc(N2CCCN(C(=O)CC3CCCO3)CC2)cc1 (configuration not stated)	-4.45	5.41	7.34	18.8	5.19	-5.61	-2.34	10.8	0.493	16.1	-12.8
CCOC(=O)NC(C(=O)NCc1ccc(N2CCCCC2)nc1)C(C)C (configuration not stated)	-0.611	13.5	-4	-4.82	-5.94	0	13.9	28.9	3.45	16.1	-3.65
Cn1nc(C2CCN(C(=O)Cc3cccc(F)c3)CC2)c2cccnc21	-2.77	-6.76	12.2	3.61	4.35	-0.232	6.71	14.9	1.07	6.49	-3.75
CC1CN(C)c2ccccc2CN1C(=O)c1ccncc1 (configuration not stated)	-2.73	13.7	4.78	21.6	3.53	32.3	8.87	1.93	2.15	5	-3
O=C(Nc1ccccc1OC(F)F)C1=NN(c2ccccc2)C(=O)CN1	-1.64	10.1	-3.73	-7.92	-3.87	3.04	8.11	8.86	-0.493	11.4	-4.54
CCOCCCC(=O)NCc1cn2cc(Br)ccc2n1	-1.32	7.89	1.23	-4.68	-1.66	0	24.1	-9.79	6.38	15.6	-2.98
Fc1ccc(CCN2CCC(c3nnc(-c4cccnc4)o3)CC2)cc1	-1.2	1.35	6.27	-6.66	-0.988	-5.8	18.9	19.1	3.23	9.09	-14

From ChEMBL document CHEMBL3988442, “University of Dundee, Small-Polar-MMV Screening Library” (2021)
